Usually AC50 stands for the midpoint of the concentration-response curve, whichever way the signal moves.

For 21 molecules, AC50 and outcome results are on record in PubChem BioAssay (EPA / NIEHS).

Results filed as inconclusive are left out. The source made the active and inactive calls. How the source made its calls, unless noted: active means hit-call score of the fitted dose curve at least 0.9, where 1 is the maximum; inactive means score below 0.9.

The first assay deals with IYD (gene 389434). Put plainly: CCTE_GLTED_hIYD: CCTE's human Iodotyrosine Deiodinase (xIYD) Inhibition Assay, Great Lakes Toxicology and Ecology Division (GLTED) Lab (AID 2284317; active means hit-call score of the fitted dose curve at least 0.9, where 1 is the maximum;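 further: cell-free human IYD enzyme made in baculovirus insect cells; iodide freed from monoiodotyrosine measured by cerium arsenite color change at 420 nm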).
Details: not given
The gist of the method: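 First, recombinant human IYD (baculovirus-insect cells), MIT and chemical incubated 3 h. Next, iodide isolated on Dowex. Finally, Sandell-Kolthoff rate read at 420 nm, with platewise normalization to MNT and solvent controls.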
As for `CCCCCCCC[N+](C)(CCCCCCCC)CCCCCCCC`, the AC50 is 27.2 µM (active).

Take `CCN(CCC#N)c1ccc(N=Nc2c(Cl)cc([N+](=O)[O-])cc2Cl)cc1`: the AC50 was 152 µM (active).

For the molecule `O=C(Nc1ccccc1)c1ccccc1O`, the result was inactive.

As to `CC/C=C\C/C=C\C/C=C\CCCCCCCC(=O)O`, the call was inactive.

Consider `O=S(=O)(O)c1ccccc1C=Cc1ccc(-c2ccc(C=Cc3ccccc3S(=O)(=O)O)cc2)cc1`, for which the AC50 is 100 µM (active).

In the case of `CCCCCCCCCCCCCOP(=O)(O)O`, the AC50 was 40.2 µM (active).

For `CCCCCCCC/C=C\CCCCCCCC(=O)O`, the half-maximal activity concentration (AC50) was 41 µM (active).

Turning to `CCCCC/C=C\C/C=C\CCCCCCCC(=O)OC`, the molecule was classed as inactive.

Consider `CC(C)(C)c1ccc(-c2ccc(C(C)(C)C)cc2)cc1`, for which the molecule was called inactive.

On to `Oc1ccc(Cl)cc1Cc1cc(Cl)ccc1O`, for which the concentration at half-maximal activity (AC50) was 100 µM (active).

Regarding `CCCCCCCC/C=C\CCCCCCCC(=O)OCCO`, the AC50 was 128 µM (active).

On to `O=C(Nc1cccc(C(F)(F)F)c1)c1cc(Br)cc(Br)c1O`, for which the concentration at half-maximal activity (AC50) is 100 µM (active).

Tested on in the next assay: not listed separately
Put plainly: CCTE_Mundy_HCI_iCellGluta_NOG_NeuriteLength: CCTE's Neurite Outgrowth Assay in iCellGluta cells for Neurite Length, Mundy Lab (AID 2284318; active means hit-call score of the fitted dose curve at least 0.9, where 1 is the maximum).
Details: not given
How it is done: CCTE_Mundy_HCI_iCellGluta_NOG is a multiplexed, cell-based-readout assay that uses iCell GlutaNeurons from FUJIFILM Cellular Dynamics, Inc. (FCDI), human glutamatergic enriched neurons derived from induced pluripotent stem (iPS) cells, with measurements taken at 50.33 hours after chemical dosing in a microplate: 96-well plate.CCTE_Mundy_HCI_iCellGluta_NOG_NeuriteLength is one of four components of the CCTE_Mundy_HCI_iCellGluta_NOG assay. It measures neurite outgrowth related to neurite length using High Content Imaging of fluorescently labelled markers.Data from the assay component CCTE_Mundy_HCI_iCellGluta_NOG_NeuriteLength was analyzed at the endpoint CCTE_Mundy_HCI_iCellGluta_NOG_NeuriteLength in the positive analysis fitting direction relative to DMSO as the negative control and baseline of activity. Using a type of morphology reporter, loss-of-signal activity can be used to understand developmental effects.
Exposure starts 2 hours post-plating by adding 10 ul of the working solution to 90 ul of media in the wells for a 1/10 dilution. Forty-eight hours after chemical treatment cells are fixed by direct addition of 100 ul of warm (37C) Dulbecco's phosphate buffered saline (DPBS) fixative solution containing 8% paraformaldehyde, 8% sucrose, and 0.1% of 3 mg/ml Hoechst 33342 into each well. Primary antibodies are prepared by dilution in Immunocytochemical Staining Buffer (ISB), 10X Dulbecco's PBS, 0.1% Saponin, 5% Bovine Serum Albumin, 0.5% NaN3 (Sodium Azide) and betaIII-tubulin (rabbit anti-betaIII-tubulin, 1:800) followed by Alexa Fluor-488 secondary (1:500) to label neuronal cell bodies and neurites. A Cellomics ArrayScan VTi HCS Reader is used for automated image acquisition and analysis of neurite outgrowth.
For `CC1(C)S[C@@H]2[C@H](NC(=O)COc3ccccc3)C(=O)N2[C@H]1C(=O)O`, the outcome was inactive.

With `Nc1ncn([C@@H]2O[C@H](CO)[C@@H](O)[C@H]2O)c(=O)n1`, the AC50 was 7.87 µM (active).

On to `N[C@H]1C(O)O[C@H](CO)[C@H](O)[C@@H]1O` (stereo not given in full), for which the molecule was called inactive.

Tested on in the next assay: not listed separately
Put plainly: CCTE_Deisenroth_5AR_NBTE_donor: CCTE's 5alpha-reductase NanoBRET Target Engagement Assay […], Deisenroth Lab (AID 2284319). Particulars: actives raise or lower the signal. An outline of the steps: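 HEK293T cells were reverse transfected with an SRD5A2-NanoLuc vector for 20 h, exposed to test chemical (8 points, 10 nM - 29.9 uM) for 3 h, then testosterone tracer for 2 h more. Donor luminescence (460 nm) was read; bidirectional fit versus DMSO.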
(Bioluminescence resonance energy transfer reports proximity on the nanometre scale.)
Consider `CN(C)c1ccc(C(=N)c2ccc(N(C)C)cc2)cc1`, for which the molecule was called inactive.

On to `CCCCCCCC[N+](C)(CCCCCCCC)CCCCCCCC`, for which the AC50 is 11.4 µM (active).

Regarding `C1CN(SSN2CCOCC2)CCO1`, the result was inactive.

Turning to `CC1=NN(c2cc(S(=O)(=O)O)ccc2Cl)C(=O)C1N=Nc1ccccc1` (stereo not given), the molecule was called inactive.

On to `CCN(CCC#N)c1ccc(N=Nc2c(Cl)cc([N+](=O)[O-])cc2Cl)cc1`, for which the call was inactive.

As for `CCCCCCCC/C=C\CCCCCCCC(=O)O`, the molecule was classed as inactive.

As for `COC(=O)c1c(C)cc(O)c(C)c1O`, the molecule was called inactive.

Consider `Oc1ccc(Cl)cc1Cc1cc(Cl)ccc1O`, for which the molecule was called inactive.

For `CCCc1ccc(OC)cc1`, the molecule was called inactive.

With `Cc1ccc(C(C)c2ccc(C)c(C)c2)cc1C`, the molecule was classed as inactive.

Tested on in another assay: not listed separately
Put plainly: CCTE_Deisenroth_5AR_NBTE_acceptor: CCTE's 5alpha-reductase NanoBRET Target Engagement Assay - Autofluorescence Screen, Deisenroth Lab (AID 2284321).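 Further: compound fluorescence in the acceptor channel under 460 nm excitation flags autofluorescence artifacts.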 The note with it: actives raise or lower the signal. The gist of the method:
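Autofluorescence check: ToxCast chemicals, nominal 100 uM, excitation 460 nm, n=3 runs. Acceptor fluorescence endpoint, bidirectional fit relative to DMSO. Parent assay in HEK293T, 5 h post-dose.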
With `CN(C)c1ccc(C(=N)c2ccc(N(C)C)cc2)cc1`, the result was inactive.

Turning to `CCCCCCCC[N+](C)(CCCCCCCC)CCCCCCCC`, the AC50 is 8.7 µM (active).

Regarding `C1CN(SSN2CCOCC2)CCO1`, the molecule was classed as inactive.

On to `CC1=NN(c2cc(S(=O)(=O)O)ccc2Cl)C(=O)C1N=Nc1ccccc1` (stereo not given), for which the call was inactive.

As for `CCN(CCC#N)c1ccc(N=Nc2c(Cl)cc([N+](=O)[O-])cc2Cl)cc1`, the outcome was inactive.

Turning to `CCCCCCCC/C=C\CCCCCCCC(=O)O`, the call was inactive.

On to `COC(=O)c1c(C)cc(O)c(C)c1O`, for which the molecule was classed as inactive.

Regarding `Oc1ccc(Cl)cc1Cc1cc(Cl)ccc1O`, the molecule was called inactive.

Take `CCCc1ccc(OC)cc1`: the result was inactive.

For the molecule `Cc1ccc(C(C)c2ccc(C)c(C)c2)cc1C`, the molecule was called inactive.

A further assay deals with SRD5A2 (gene 6716). As to the kind of experiment: CCTE_Deisenroth_5AR_NBTE_ratio: CCTE's 5alpha-reductase NanoBRET Target Engagement Assay - Ratio, Deisenroth Lab (AID 2284322). The note with it: actives raise or lower the signal. An outline of the steps:
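Reverse-transfect HEK293T with pNLF1-C-SRD5A2, express 20 h. Pre-incubate cells with chemical 3 h (8-point series, 10 nM - 29.9 uM, duplicate). Add testosterone tracer, 2 h more. Add substrate/inhibitor, read donor and acceptor emission.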
With `CN(C)c1ccc(C(=N)c2ccc(N(C)C)cc2)cc1`, the AC50 is 22.6 µM (active).

As for `CCCCCCCC[N+](C)(CCCCCCCC)CCCCCCCC`, the AC50 is 20.1 µM (active).

Turning to `C1CN(SSN2CCOCC2)CCO1`, the outcome was inactive.

For `CC1=NN(c2cc(S(=O)(=O)O)ccc2Cl)C(=O)C1N=Nc1ccccc1` (stereo not given), the AC50 was 10 µM (active).

As to `CCN(CCC#N)c1ccc(N=Nc2c(Cl)cc([N+](=O)[O-])cc2Cl)cc1`, the half-maximal activity concentration (AC50) is 10 µM (active).

For the molecule `CCCCCCCC/C=C\CCCCCCCC(=O)O`, the outcome was inactive.

`COC(=O)c1c(C)cc(O)c(C)c1O`: the outcome was inactive.

With `Oc1ccc(Cl)cc1Cc1cc(Cl)ccc1O`, the half-maximal activity concentration (AC50) is 29 µM (active).

`CCCc1ccc(OC)cc1`: the result was inactive.

For `Cc1ccc(C(C)c2ccc(C)c(C)c2)cc1C`, the half-maximal activity concentration (AC50) was 50 µM (active).
